HepG2 viability: HepG2 cytotoxicity, counter-screen for TGF-b inhibitors | 0.76% of 410,000 active | AID 588856 | Potency, µM (series often up to 46.1 µM), inactives show at the top dose activity change, negative = cytotoxicity, most hits filed as cytotoxic | HepG2 CAGA-GFP viability, ATP luminescence, 18 h; also: potency is read from the fitted curve at half-maximal effect
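CellTiter-Glo luminescence gave cytotoxicity after 18 hours at 37 degrees C. The cells were HepG2 CAGA-GFP in 1% FBS DMEM, stimulated with 500 pg/mL TGF-beta after compound addition. %Activity was normalised to no-cell wells (complete cell-killing) and DMSO (no toxicity), and curves were fitted and classified.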
TGFb SMAD3 inh: blocks TGF-b signaling | 1.2% of 410,000 active | Potency, µM (series often up to 46.1 µM), without a hit: at the top dose activity, negative = inhibition, actives largely listed as inhibitors | HepG2 CAGA-GFP TGF-b/SMAD3 reporter, GFP fluorescence, 18 h; TGF-beta stimulated, 500 pg/mL final; also: potency is read from the fitted curve at half-maximal effect; % is scaled to controls: 0 for no effect and ±100 for the full control effect; nearly all actives have a fitted effect of over 65% in size
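First, reporter cells (HEPG2 CAGA-GFP) rested 2 h at 37 degrees C. Next, compounds were pinned in and TGF-beta added to 500 pg/mL final. After 18 h, GFP was imaged per cell and summed per well.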
IL1B secr inh: inflammasome signaling inhibition, IL-1 beta readout. THP-1 LPS/ATP IL-1B secretion, AlphaLISA, 16 h; stronger effect = lower value. activity change, % at 57.5 µM. 4.7% of 360,000 active. AID 743279; in the data active = activity change below about -50%; inconclusive = mostly about -30% to -49%; also: % is scaled to controls: 0 for no effect and ±100 for the full control effect
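Secreted IL-1B measured by AlphaLISA bead assay after 16 h compound exposure of THP-1 cells; compounds (final up to 57.5 uM) added 1 h before LPS (250 ng/mL) and ATP (1.25 mM) stimulation; lower signal means less secretion.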
DT40 TDP1 CPT: growth inhibition of DT40 Tdp1-/-;hTDP1 cells with camptothecin (screen for TDP1 inhibitors); chicken DT40 Tdp1-/-;hTDP1 cells + 20 nM CPT, ATP luminescence, 48 h; Potency, µM (highest dose often 46.2 µM), without a hit: top-dose activity change, negative = growth inhibition, most hits filed as inhibitors; 12% of 420,000 active; also: potency is read from the fitted curve at half-maximal effect; % is scaled to controls: 0 for no effect and ±100 for the full control effect; nearly all actives have a fitted effect of over 55% in size
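Cell growth measured by CellTiter-Glo luminescence after a minimum 48 h, 37 C compound exposure with 20 nM CPT in Tdp1-knockout DT40 cells stably expressing hTDP1, seeded 400/well; qHTS titration format.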
DT40 TDP1 no CPT: qHTS for Inhibitors of human tyrosyl-DNA phosphodiesterase 1 (TDP1): qHTS in cells in absence of CPT. DT40 Tdp1-/- hTDP1 cells, no CPT, ATP luminescence, 48 h. Potency, µM (titrated, usually from 46.2 µM), inactives show top-dose activity change, negative = growth inhibition, hits mostly inhibitors. AID 686978, 2013. 15% of 420,000 active; also: potency is read from the fitted curve at half-maximal effect; % is scaled to controls: 0 for no effect and ±100 for the full control effect; nearly all actives have a fitted effect of over 55% in size
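Growth kinetics read by CellTiter-Glo luminescence after ≥48 hr at 37 °C. Cells: DT40 Tdp1-/- stably carrying human TDP1, 400 per well, compound exposure in the absence of CPT (DMSO vehicle).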
TDP1 inh: inhibitors of human tyrosyl-DNA phosphodiesterase TDP1 | recombinant TDP1, AlphaScreen DNA substrate cleavage | Potency, µM (doses to about 130 µM), without a hit: at the top dose activity change, negative = inhibition, actives largely listed as inhibitors | Q9NUW8 | AID 485290 | 0.28% of 350,000 active; also: potency is read from the fitted curve at half-maximal effect; % is scaled to controls: 0 for no effect and ±100 for the full control effect; nearly all actives have a fitted effect of over 40% in size
Target sequence (Q9NUW8 whole entry, looked up): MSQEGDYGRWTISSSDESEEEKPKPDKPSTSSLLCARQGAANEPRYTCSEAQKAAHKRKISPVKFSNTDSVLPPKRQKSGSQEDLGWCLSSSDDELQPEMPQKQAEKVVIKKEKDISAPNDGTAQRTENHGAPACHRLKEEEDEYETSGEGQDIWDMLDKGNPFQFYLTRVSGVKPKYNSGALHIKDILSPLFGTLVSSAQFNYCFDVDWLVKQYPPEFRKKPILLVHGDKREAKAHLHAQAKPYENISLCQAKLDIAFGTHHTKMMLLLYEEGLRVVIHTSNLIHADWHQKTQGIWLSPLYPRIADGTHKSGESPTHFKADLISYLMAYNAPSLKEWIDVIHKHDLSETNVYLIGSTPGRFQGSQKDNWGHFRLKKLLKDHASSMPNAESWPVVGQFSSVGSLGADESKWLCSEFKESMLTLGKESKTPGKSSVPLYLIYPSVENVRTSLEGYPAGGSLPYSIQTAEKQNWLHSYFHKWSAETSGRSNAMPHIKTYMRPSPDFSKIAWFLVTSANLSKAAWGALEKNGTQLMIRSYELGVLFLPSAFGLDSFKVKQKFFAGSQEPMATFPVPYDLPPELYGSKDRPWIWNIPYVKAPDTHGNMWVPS
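Enzyme-compound mixtures sat 15 min at room temperature, followed by a 5 min reaction with 15 nM final substrate and 10 min with AlphaScreen beads. Recombinant human Tdp1 was used at 1 nM final.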
* = called active by the depositor; u = inconclusive; x = no result given; [ ] = another dose, or the depositor's remark. The list is not random: actives were taken first. Their share in the collection is about 19%. Unless noted, calls follow the shape of the dose curve; as a rule, active = well fitted curve in the direction sought with a large enough effect; inconclusive = small, poorly fitted or top-dose-only effect, or another doubt; inactive = no such curve, though single readings can be large; an effect the other way counts as inactive or inconclusive.

SMILES	HepG2 viability	TGFb SMAD3 inh	IL1B secr inh	DT40 TDP1 CPT	DT40 TDP1 no CPT	TDP1 inh
O=C(NCCOc1ccccc1)c1cc([N+](=O)[O-])ccc1N1CCOCC1	-4.7%	u	-10.9	1.84µM*	1.64µM*	6.2%
OC1CCC(Nc2ccn3nc(-c4cccc(Cl)c4)cc3n2)CC1 (centres undefined)	-30.0%	-16.6%	14.0	u	u	x
O=C(CCS(=O)(=O)c1nc(-c2cccs2)cc(C(F)(F)F)n1)Nc1cccc(O)c1	-93.4%	u	x	2.31µM*	5.17µM*	8.8%
CN1[C@@H]2CC[C@H]1CC(NC(=O)n1c(=O)[nH]c3ccccc31)C2 (some centres undefined)	x	x	x	0.8%	-3.8%	x
COC(=O)c1ccc(N2C(c3cccc(OC)c3)=Cc3ccc(F)cc3C2c2c(C)[nH]c3ccccc23)cc1 (centres undefined)	x	x	41.5	23.1µM*	u	x
CC1(C)CC[C@]2(C(=O)O)CC[C@]3(C)C(=CC[C@@H]4[C@@]5(C)CC[C@H](O)C(C)(C)[C@@H]5CC[C@]43C)[C@@H]2C1	2.2%	-15.3%	25.9	u	23.1µM*	-1.2%
COC(=O)/C(=C(/F)Sc1cc(C)c(O)c(C)c1)C(F)(F)F	-97.9%	u	-7.3	10.3µM*	7.31µM*	5.1%
O=C1C=C[C@@H](O)[C@H]2[C@@H]3C(=O)N(Cc4ccccc4)C(=O)[C@@H]3CC[C@H]12	x	x	x	x	x	4.8%[21 µM]
CCOC(=O)c1cc(-c2ccc(F)cc2)n(CCC(=O)NC2CCC(C)CC2)c1C (centres undefined)	-29.4%	-13.9%	x	u	16.4µM*	6.6%
O=C(Nc1cccc(OCc2cc(=O)n3ccccc3n2)c1)c1ccccc1Br	4.1%	5.7%	x	u	u	0.0%
COc1ccc(C(C)=O)c(Oc2ccc(S(=O)(=O)N3CCOCC3)cn2)c1	2.2%	16.1%	-3.9	-4.7%	-29.7%	-0.6%
O=C(O)c1cc(N2C(=O)CCC2=O)ccc1Cl	-2.4%	-1.6%	5.9	3.8%	-1.0%	6.0%
CCCNC(=O)CN1C(=O)NC(c2ccccc2)(c2ccccc2)C1=O	-70.8%	0.0%	-8.4	10.5%	2.3%	2.9%
Cc1c(C(=O)N(Cc2ccc(Cl)cc2)CC2CCCO2)oc2ccc(F)cc12 (centres undefined)	-36.4%	0.0%	x	u	14.6µM*	-0.5%
O=S(=O)(c1ccccc1)N1CCN=C1SCc1ccc(Cl)c(Cl)c1	26.6%	0.0%	-29.4	13µM*	18.4µM*	-12.7%
COS(C)(=O)=O	x	x	x	6.4%	-12.2%	1.8%
COc1ccccc1C(=O)NNC(=O)c1ccc2ccccc2c1	32.6%	21.8%	-3.9	-2.8%	-26.2%	x
Cc1ccc(-c2nc3ccccc3n2C(C(=O)NC(C)(C)C)C2CC2)cc1 (centres undefined)	x	x	76.4	20.6µM*	u	x
Cc1cc(C)c(CN2C(=O)c3ccccc3S(=O)(=O)c3ccc(C(=O)OCC4CCCO4)cc32)c(C)c1 (centres undefined)	-18.7%	-20.6%	x	u	u	0.0%
Cc1ccc(N(C)C2=NC(=O)CS2)cc1Cl	-2.8%	3.2%	5.9	6.6%	-0.8%	x
COc1ccc(C2=NCN(c3ccc(C)cc3)C(=S)N2)cc1	-20.7%	-12.2%	-14.5	-26.3%	u	8.0%
C=CCOc1ccc(/C=C/C(=O)OCC(=O)N(C)C2CCS(=O)(=O)C2)cc1 (centres undefined)	-14.1%	4.1%	0.0	-7.7%	6.1%	0.5%
CCN(Cc1ccccc1)C(=O)CCS(=O)(=O)c1ccc2c(c1)CCN2C(C)=O	-17.0%	-10.6%	-1.0	u	u	0.0%
Cc1csc(-c2nc3ccccc3n2C(C(=O)NC(C)(C)C)c2cc3ccccc3o2)c1 (centres undefined)	x	x	-18.5	u	14.6µM*	x
CCOC(=O)c1oc2c(CN3CCN(C)CC3)c(O)c(CC)cc2c(=O)c1-c1nc2ccccc2s1	2.3%	-9.4%	34.1	0.3%	3.4%	x
SMILES	HepG2 viability	TGFb SMAD3 inh	IL1B secr inh	DT40 TDP1 CPT	DT40 TDP1 no CPT	TDP1 inh
COc1ccc2cc(C(=O)C3CCCN(C(=O)c4cnccn4)C3)ccc2c1 (centres undefined)	1.0%	-8.3%	-10.7	u	u	x
COc1ccc2cc3cc(C(=O)N4CCN(c5cccc(Cl)c5)CC4)sc3nc2c1	3.4%	0.7%	x	-2.2%	-11.7%	2.5%
O=C(CCC1N=C2c3ccccc3N=C(SCc3ccccc3F)N2C1=O)NCc1ccccc1 (centres undefined)	-1.7%	15.1%	x	u	18.4µM*	1.5%
O=[N+]([O-])c1ccccc1S(=O)(=O)NCCC1=CCCCC1	-20.6%	-41.3%	-26.1	18.4µM*	20.6µM*	5.9%
O=C(CCN1C(=O)/C(=C/c2ccccc2)SC1=S)N[C@@H](CO)Cc1ccccc1	4.3%	u	-60.8*	18.4µM*	10.3µM*	5.0%
Cc1ccc(-c2c(CN3CCN(c4cc(C)ccc4C)CC3)csc2C)cc1	-16.5%	x	x	u	16.4µM*	2.6%
O=C(Nc1nc(-c2cc(F)ccc2F)cs1)C1=COCCO1	0.0%	-1.5%	-13.1	18.4µM*	u	0.2%
COc1ccc(-c2ncccc2OC(=O)C23CC4CC(CC(C4)C2)C3)cc1	5.2%	0.0%	14.5	18.4µM*	23.1µM*	5.3%
Cc1ccc(C(=O)C(C)OC(=O)Cn2c(C)csc2=O)cc1 (centres undefined)	10.6%	-12.9%	-7.9	20.3%	16.0%	2.6%
O=C1c2cccc3c([N+](=O)[O-])ccc(c23)C(=O)N1Cc1cccnc1	-17.2%	u	-101.0*	3.66µM*	4.61µM*	8.9%
O=[N+]([O-])c1ccc2c3n([n+]([O-])c2c1)CCN=C3c1ccc(Cl)cc1	-25.9%	u	-13.7	9.2µM*	14.6µM*	10.5%
CCCCNC(=O)c1cc2c(=O)n(CC)c3ccccc3c2s1	-14.4%	13.0%	-20.3	u	23.1µM*	x
CC(=O)c1ccc(N2CCN(C(=S)NCc3ccco3)CC2)cc1	1.4%	-2.9%	-11.1	u	u	2.7%
CCN(CC)c1cccc(OCC(=O)N2c3ccccc3CC2C)c1 (centres undefined)	-37.0%	-28.1%	-1.1	u	18.4µM*	8.1%
COc1ccc2nc(NC(=O)CSCC(=O)Nc3cc(C)on3)sc2c1	10.8%	7.7%	24.7	6.3%	-20.3%	-11.2%
CCc1ccc(-n2c(=O)c3ccc(C(=O)NCCc4ccccc4)cc3n(CC(N)=O)c2=O)cc1	3.9%	-5.2%	12.9	u	20.6µM*	-2.3%
CCOc1ccc(NC(=S)NNC(=O)c2ccc(Br)cc2)cc1	-14.2%	7.3%	-64.4*	-9.0%	u	7.5%

From PubChem BioAssay
